Consider three compounds from PubChem BioAssay (NCATS).

Molecules are shown by their SMILES. A number with no mark means an inactive call. Results filed as inconclusive are left out. Active and inactive are the calls of the source. Unless noted, the call rests on the fitted dose curve; in most records, active means well fitted curve in the direction sought with a large enough effect; inconclusive means small, poorly fitted or top-dose-only effect, or another doubt; inactive means no such curve, though single readings can be large; an effect the other way counts as inactive or inconclusive.

The test system of one assay is CASKI. Description: Primary qHTS to identify gynecologic anti-cancer compounds using libraries of approved drugs and bioactive compounds (AID 1345084). Further: nearly all actives have a fitted effect of over 55% in size. Further: potency means the concentration at half of the fitted maximal effect. As to conditions: Gynecologic cancer cell panel viability, ATPlite luminescence, 48 h; series mostly up to 57.5 µM. A digest of the protocol: (§1)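 Cells, 1,000 per well, plated 16 h, then exposed 48 h at 37 C to compounds. Viability by ATPlite luminescence after 15 min at room temperature.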
A general note: In qHTS, concentration-response curves come from the screen itself.

The subject of another assay is JEG-3. The assay is described as above. As to conditions: Gynecologic cancer cell panel viability, ATPlite luminescence, 48 h; series mostly up to 57.5 µM. A digest of the protocol: as §1
The nature of assay [1]: Drug repurposing screens with cells derived from glioblastoma tumor samples (AID 1345199). Further: potency means the concentration at half of the fitted maximal effect. On activity, negative = cell killing: on the % scale 0 is the no-effect control and ±100 the full control effect. On all read-outs here: nearly all actives have a fitted effect of over 40% in size. As to conditions: GBM patient neurospheres viability, ATP luminescence, 48 h; for activity, negative = cell killing: at 45.9 µM (top of the series). The essentials: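 Four patient lines of CD133+ GBM neurospheres were screened at several concentrations; hits were retested in those lines plus three slower-growing GBM lines, using 48-hour treatment and ATP-based viability.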

The subject of a further assay is HeLa. In words: Primary qHTS to identify gynecologic anti-cancer compounds using libraries of approved drugs and bioactive compounds (AID 1345084). Further: nearly all actives have a fitted effect of over 55% in size. Further: potency means the concentration at half of the fitted maximal effect. As to conditions: Gynecologic cancer cell panel viability, ATPlite luminescence, 48 h; series mostly up to 57.5 µM. The essentials: as §1
Another assay concerns Es-2. The assay is described as above. As to conditions: Gynecologic cancer cell panel viability, ATPlite luminescence, 48 h; series mostly up to 57.5 µM. The essentials:
as §1
(ATP-based viability assays read luminescence as a measure of living cells.)

Assay [2] concerns the target Nuclear receptor subfamily 1 group I member 2 (Rattus norvegicus) (UniProt Q9R1A7). In words: qHTS assay for small molecule activators of the rat pregnane X receptor (rPXR) signaling pathway (AID 651751; call rule not given here; further: 0% is about no effect). As to conditions: rPXR reporter cells, luciferase (One-Glo), 24 h.

Nuclear receptor subfamily 1 group I member 2 (Rattus norvegicus), sequence (Q9R1A7 whole entry, looked up): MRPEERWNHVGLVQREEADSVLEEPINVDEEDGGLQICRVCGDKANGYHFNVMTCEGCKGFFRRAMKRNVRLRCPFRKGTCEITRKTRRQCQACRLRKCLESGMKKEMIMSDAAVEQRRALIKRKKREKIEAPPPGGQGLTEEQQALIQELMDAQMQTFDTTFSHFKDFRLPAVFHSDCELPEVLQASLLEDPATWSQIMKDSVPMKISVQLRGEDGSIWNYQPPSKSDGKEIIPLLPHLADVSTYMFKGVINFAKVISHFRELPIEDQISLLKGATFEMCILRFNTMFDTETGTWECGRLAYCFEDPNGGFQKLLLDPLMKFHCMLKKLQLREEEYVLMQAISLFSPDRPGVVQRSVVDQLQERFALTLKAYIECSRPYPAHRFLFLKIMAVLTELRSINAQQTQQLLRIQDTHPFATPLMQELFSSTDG

For `CC[C@]1(O)CC[C@H]2[C@@H]3CCC4=CCCC[C@@H]4[C@H]3CC[C@@]21C`, the Potency entry in the assay with CASKI and in the assay with JEG-3 was “inactive” throughout. For the same compound, the activity, negative = cell killing in assay [1] (tumour line B) was -25.8%. For the same compound, in assay [1] (tumour line A), the Potency was 10 µM (active).
`O=C(N[C@@H]1N=C(c2ccccc2F)c2cccc3c2N(CC3)C1=O)c1cc2ccccc2[nH]1`: the Potency in the assay with HeLa was 12.6 µM (active). Further, the results for the activity, negative = cell killing in assay [1] (tumour line B) and in assay [1] (tumour line D) were -3.52% and -3.25%, respectively.
As for `CCCCCCCCCCCC[N+](C)(C)CCOc1ccccc1`, the Potency in the assay with Es-2 was 31.6 µM (active); in the assay with HeLa, 31.6 µM (active); in assay [1] (tumour line A), 12.6 µM (active); in assay [1] (tumour line B), 15.8 µM (active); in assay [1] (tumour line D), 11.2 µM (active). Further, the Potency entry in the assay with JEG-3 was “inactive”. In addition, the max response in assay [2] was -13.8%.
